Screening data from PubChem BioAssay.
Mdm2-MdmX inh: human Mdm2/MdmX binding inhibition | inhibition, % at 8 µM | SaOS-2 split-luciferase Mdm2/MdmX complementation, luminescence | actives 3% (n = 330,000) | O15151+Q00987;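 active = inhibition of at least 50% at 8 µM in the primary screen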
Target sequence (O15151 whole entry, looked up): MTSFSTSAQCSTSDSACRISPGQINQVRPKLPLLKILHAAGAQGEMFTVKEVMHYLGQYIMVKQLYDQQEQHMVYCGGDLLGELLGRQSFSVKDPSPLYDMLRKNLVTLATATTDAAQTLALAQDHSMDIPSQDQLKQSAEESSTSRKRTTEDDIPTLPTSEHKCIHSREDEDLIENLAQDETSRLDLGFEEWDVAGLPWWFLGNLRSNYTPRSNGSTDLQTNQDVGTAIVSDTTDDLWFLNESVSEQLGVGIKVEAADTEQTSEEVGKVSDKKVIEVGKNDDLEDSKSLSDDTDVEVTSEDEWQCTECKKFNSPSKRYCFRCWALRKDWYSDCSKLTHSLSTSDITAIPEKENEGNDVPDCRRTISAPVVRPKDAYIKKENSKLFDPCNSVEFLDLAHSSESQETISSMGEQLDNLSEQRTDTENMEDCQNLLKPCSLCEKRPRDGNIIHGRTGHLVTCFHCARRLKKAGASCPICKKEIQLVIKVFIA
Target sequence (Q00987 whole entry, looked up): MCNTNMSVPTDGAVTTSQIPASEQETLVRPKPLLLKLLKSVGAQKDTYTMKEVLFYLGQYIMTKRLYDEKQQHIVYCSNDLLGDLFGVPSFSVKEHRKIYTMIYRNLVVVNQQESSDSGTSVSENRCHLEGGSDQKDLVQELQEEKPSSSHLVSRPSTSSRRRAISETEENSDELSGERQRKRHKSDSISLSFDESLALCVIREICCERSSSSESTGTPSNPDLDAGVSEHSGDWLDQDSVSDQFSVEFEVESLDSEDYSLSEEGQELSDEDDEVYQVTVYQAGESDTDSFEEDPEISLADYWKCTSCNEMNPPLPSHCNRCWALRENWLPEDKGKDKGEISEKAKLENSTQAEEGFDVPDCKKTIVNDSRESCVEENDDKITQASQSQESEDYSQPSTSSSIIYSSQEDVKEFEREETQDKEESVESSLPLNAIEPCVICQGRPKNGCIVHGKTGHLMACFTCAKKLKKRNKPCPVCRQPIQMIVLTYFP
MPTP inh: blocks calcium-induced mitochondrial swelling | isolated mouse mitochondria, Ca2+ swelling absorbance, 30 min | inhibition, % at 10 µM | actives 1.4% (n = 360,000) | AID 602449;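 active = inhibition of 50% or more, scaled per plate between neutral and stimulator controls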
Beta cell apopt: blocks beta cell apoptosis; INS-1E cytokine-induced death, ATP luminescence, 48 h; percent of positive-control rescue, neutral wells zero; protection from apoptosis, % (concentration not given with the values); actives 0.8% (n = 300,000);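 active = Every replicate reaches about 75%, or at least half do and their mean reaches it too, limit read from the data; inconclusive = At least half of replicates reach the limit but their mean does not; inactive = Under half of replicates reach the limit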;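 note: higher means more ATP so stronger rescue from cytokine killing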
Calb FLC: affects C. albicans growth with fluconazole; C. albicans CaCi-2 (fluconazole-resistant clinical isolate) + fluconazole, Alamar Blue growth, 48 h; growth inhibition, % (test concentration not listed); actives 0.57% (n = 300,000); AID 1979;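 active = growth inhibition above about 58% in most replicates, limit read from the data, passing the limit was not always enough; inconclusive = exactly half the replicates above a set limit; inactive = most replicates below a set limit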;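 note: all wells also contain fluconazole at 8 µg/ml as a sub-toxic cotreatment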
CSC inhib: cancer stem cell inhibition; cancer stem cell-like cells viability, luminescence; AID 2717; inhibition, % at 7.5 µM; actives 1.1% (n = 300,000); in the data active = inhibition above about 75%; inconclusive = no clear call, values can overlap the other calls; tested in HMLE shEcad cells
Mdm2 MdmX conf: confirmation of human Mdm2/MdmX interaction inhibitors | shares compounds with Mdm2-MdmX inh | Mdm2-MdmX binding, luminescent assay | inhibition, % at 8 µM | actives 55% (n = 10,000); in the data active = inhibition above about 40%
FLuc counter: full-length luciferase inhibition in Mdm2/MdmX counter-screen. shares compounds with Mdm2-MdmX inh. SaOS-2 full-length luciferase counterscreen, luminescence. inhibition, % at 8 µM. actives 77% (n = 6,200). AID 504607;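 active = mean inhibition at 8 µM reaching about 37%, which flags the compound as non-specific, limit read from the data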;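 note: p53-null SaOS-2 cells with luciferase driven by a doxycycline-inducible promoter; compound on cells about two nights before reading with doxycycline added after day one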
A number is an active result; . = inactive; ? = inconclusive; / = no result given. Only some compounds are listed: those with a hit (about 4.8% of all), similar ones and a draw of the others.

SMILES	Mdm2-MdmX inh	MPTP inh	Beta cell apopt	Calb FLC	CSC inhib	Mdm2 MdmX conf	FLuc counter
C/C(=N\Nc1cc(N2CCOCC2)ncn1)c1cccc([N+](=O)[O-])c1	60	.	.	.	/	.	/
O=C(c1cc(-c2cccc(O)c2)on1)N1CCN(C(c2ccccc2)c2ccccc2)CC1	.	.	80.8	.	144.3	.	/
COc1ccc2c3n(nc2c1)CCN=C3c1cc(Cl)c(N)c(Cl)c1	64.8	.	.	/	.	62.2	65.1
CCOc1ccccc1N1CCN(c2nc3ccccc3nc2C(C#N)C(=O)OC)CC1 (configuration not stated)	71.1	.	.	.	.	.	/
O=C(O)c1cccc(Cn2c(Cl)c(/C=N/NC(=O)c3ccco3)sc2=O)c1	.	.	.	/	.	/	/
Cc1ccc(CNC(=O)CS(=O)Cc2nc(-c3ccccc3F)oc2C)cc1 (configuration not stated)	.	.	.	.	.	/	/
Cc1ccc(NC(=O)C[n+]2ccn(C3=C([O-])c4ccccc4C3=O)c2)cc1	.	.	.	.	.	/	/
CCOc1cc(/C=C\[N+](=O)[O-])ccc1OCC(=O)Nc1ccccc1C	96	.	80	.	76	100	51
COc1cccc(S(=O)(=O)N(C)C[C@H]2OCc3cnnn3CCCC(=O)N([C@H](C)CO)C[C@@H]2C)c1	/	.	/	/	/	/	/
CCOc1cc(C=C(C(=O)OC)C(=O)OC)ccc1OCc1ccc([N+](=O)[O-])cc1	96.4	.	.	/	.	74.9	44.0
COc1ccc(Sc2ccc(NC(=O)c3ccccc3Cl)cc2C#N)cc1	.	.	/	.	.	/	/
Nc1cccc2c1C(=O)N(C(=O)/C=C/c1cccc(Br)c1)C2=O	/	.	/	.	/	/	/
CCCN(CC(=O)Nc1ccccc1Br)CC(=O)Nc1ccc(F)c(F)c1F	.	.	.	.	.	/	/
CCOc1cc(/C=N/NC(=O)Cn2nc([N+](=O)[O-])cc2C)cc(Br)c1OCc1ccccc1C	52.2	.	.	.	.	46.9	87.0
CSc1nc(-c2ccc(Cl)cc2)nc(N)c1C#N	67	.	.	.	.	44	73
C[C@]12c3[nH]c4cc(-c5ccco5)ccc4c3CCN1C(=O)[C@@H](CC(=O)NCC13CC4CC(CC(C4)C1)C3)C[C@@H]2C(=O)N1CCCCC1	78	.	/	/	/	.	/
CN(C)CCCN(C(=O)c1ccc(C(=O)c2ccccc2)cc1)c1nc2cc3c(cc2s1)OCO3	75	.	.	.	.	48	.
CC(C)(C)C(=O)O/N=C(\N)c1c(Cl)cccc1Cl	54	.	.	.	.	.	/
CC1CC(C)CN(CCCNC(=O)C2CCN(c3ncnc4c3sc3cccc(F)c34)CC2)C1 (configuration not stated)	56	/	.	.	.	.	64
COc1ccccc1N1CCN(C(=O)c2ccc3c(Cl)c4c(nc3c2)CCCC4)CC1	64	.	.	.	.	.	/
O=C(O)CCCCCN1C(=O)/C(=C\c2cn(-c3ccccc3)nc2-c2cccs2)SC1=S	51	.	.	.	103	.	/
COc1ccc(C(=O)NC(C(=O)NCC2(N3CCCCC3)CCCCC2)C(C)C)cc1 (configuration not stated)	.	.	.	/	/	/	/
COc1ccc(-n2nc(C(=O)NCC(=O)NCCCN3CC(C)CC(C)C3)c3ccccc3c2=O)cc1Cl (configuration not stated)	.	.	.	.	.	/	/
CCN(CC)CC(=O)Nc1ccc(-c2nc3cc(NC(=O)CN(CC)CC)ccc3o2)cc1	55	.	.	.	.	41	74
COC(=O)c1ccc(CSc2nnc(Nc3ccccc3OC)s2)o1	62	/	.	.	.	57	84
SMILES	Mdm2-MdmX inh	MPTP inh	Beta cell apopt	Calb FLC	CSC inhib	Mdm2 MdmX conf	FLuc counter
COc1cc(/C=C/C(=O)N2CCN(C(=O)/C=C/c3cc(OC)c(OC)c(OC)c3)CC2)cc(OC)c1OC	64	.	.	.	.	.	/
O=c1oc2ccccc2cc1-c1ccc(O)cc1	.	.	.	.	.	/	/
CC(c1ccco1)N(C(=O)c1ccccc1NS(=O)(=O)c1cc([N+](=O)[O-])ccc1Cl)c1ccccn1 (configuration not stated)	.	.	.	?	.	/	/
Cc1nn(-c2cc(N3CCCCC3)ccc2N)c(=O)c2ccccc12	.	.	.	.	.	/	/
CC[C@]12c3[nH]c4cc(-c5ccco5)ccc4c3CCN1C(=O)[C@@H](CC(=O)NCC13CC4CC(CC(C4)C1)C3)C[C@@H]2C(=O)N1CCN(C(=O)C2CC2)CC1	78	.	/	/	/	.	/
COc1ccccc1CNC(=O)CCc1nc2ccccc2c(=O)[nH]1	.	.	.	.	.	/	/
Cc1cc(C)nc(N/N=C/c2cc(Br)ccc2O)n1	75.3	.	88.0	.	.	75.6	.
CCCN(CCC)CCCNC(=S)Nc1ccc2nc(N3CCN(CC)CC3)cc(C)c2c1	53	.	.	.	.	.	/
COc1ccc(N2CC(NS(=O)(=O)c3cccs3)CC2=O)cc1OC (configuration not stated)	.	.	.	.	.	/	/
COc1ccc(C(C(=O)NCC2CCCO2)N(Cc2cccs2)C(=O)c2snc(C(N)=O)c2N)cc1 (configuration not stated)	52	.	.	.	.	49	88
CCOc1ccccc1N1CC(O)=C(c2nc3ccccc3s2)C1=N	56.8	.	.	.	.	57.5	57.8
CCOC(=O)c1sc(NC(=O)CCN2CC(C)OC(C)C2)c(C(=O)OCC)c1C (configuration not stated)	.	/	.	.	.	/	/
O=C(N/N=C/c1ccc(Br)s1)c1ccncc1	.	.	.	.	/	/	/
COc1cc(Br)cc(/C=N/NC(=O)Cc2ccccc2)c1O	.	.	.	.	.	/	/
COCCNC(=O)c1cc2c(-c3ccccc3F)nn(C)c2s1	.	.	.	.	.	/	/
O=C(NNc1nc(-c2ccccc2)cs1)c1cccs1	.	.	.	.	.	/	/
c1ccc(CNc2ncnc3c2cnn3Cc2ccccc2)cc1	58	.	.	.	.	55	70
c1ccc(-c2nnc(CN3CCCc4ccccc43)o2)cc1	.	.	.	.	.	/	/
COc1nnc(-c2ccc(N3CCCCC3)c(NC(=O)C3CCCCC3)c2)c2ccccc12	90	.	79	?	.	.	/
COc1ccc(CN(C(=O)Cn2nnc(-c3ccc(C)o3)n2)C(C(=O)NCC2CCCO2)c2ccco2)cc1 (configuration not stated)	.	.	.	.	.	/	/
O=C(NCCNC(=O)Nc1ccc(Cl)cc1)Nc1ccc(Cl)cc1	/	.	/	/	/	/	/
CCOc1ccc(C(C)=O)cc1COc1cccnc1[N+](=O)[O-]	58	.	.	.	.	57	45
CCOc1cccc(C(=O)Nc2cccc(-c3nnc(-c4ccccc4)o3)c2)c1	51	.	/	.	/	.	/
COc1ccc2c(c1)O[C@H](c1ccc3c(c1)OCO3)[C@@H](O)C2=O	50.0	.	.	.	.	.	/
O=C1c2ccc([N+](=O)[O-])cc2C(=O)N1c1ccc(Cl)cn1	.	.	.	.	.	/	/
Cc1cccn2c(=O)c3cc(C(=O)NCCN4CCOCC4)c(=N)n(CCN4CCOCC4)c3nc12	.	.	.	.	/	/	/
COc1ccccc1NS(=O)(=O)c1cc(NC(=O)c2sc3cc(Cl)ccc3c2Cl)ccc1C	52.6	.	.	.	.	.	103.5
